PubChem BioAssay AID504894 (National Center for Advancing Translational Sciences (NCATS), 2011)
Among all 330,000 compounds or so, fewer than 10 were called active. Calls follow the shape of the dose curve; as a rule, active = well fitted activation curve with a large enough effect; inconclusive = small, poorly fitted or top-dose-only effect, or another doubt; inactive = no such curve, though single readings can be large or run the other way. Only a sample is shown.

Assay: Activators of T cell receptors: qHTS campaign; also: % of control where 0% means no effect
Details: primary human leukocytes, anti-CD3, IL-2 HTRF, 48 h; series mostly up to 9.22 µM; activation of IL-2 secretion: at the top concentration
From the text: Normally activation of naive T cells requires two signals. 1. A signal through the T cell receptor (TCR) which provides antigen specificity to the response. 2. Signals through co-stimulatory molecules, which are necessary for proliferation, survival and cytokine production. In the absence of co-stimulatory signals T cells are not effectively activated, and may even be rendered anergic or unresponsive to subsequent signaling. This lack of costimulation has been shown in multiple model systems to be a major factor in the limited strength and effectiveness of anti-tumor T cell responses. The goal of this project is to identify small molecule compounds that will stimulate T cell activation in the presence of TCR signaling but in the absence of co-stimulatory signals, thereby allowing activation of naive T cells in the absence of co-stimulation. Identification of such compounds would have clear experimental and clinical applications in instances where desirable antigen-specific immune responses are not generated due to a lack of co-stimulation, for example in the generation of anti-tumor responses. In collaboration between the National Cancer Institute and NIH Chemical Genomics Center, a high-throughput amenable screen was developed to discover small molecules that co-stimulate and activate human T cell receptors. The screen will be carried out using a novel homogeneous time resolved fluorescence energy transfer (HTRF) assay to measure production of the cytokine IL-2 by activated T cells and will be tested against the NIH Molecular Libraries Small Molecule Repository (MLSMR). NIH Chemical Genomics Center [NCGC] NIH Molecular Libraries Probe Centers Network [MLPCN] MLPCN Grant: MH090820-01 Assay Submitter (PI): Richard Hodes, National Cancer Institute, NIH
Primary human leukocytes are incubated with a-CD3 beads and compounds for 48 hr. The amount of secreted IL-2 is then assayed with a HTRF IL-2 kit. The presence of IL-2 cytokine captures the detection reagents and brings the a-IL-2-K and a-IL-2-d2 into close proximity. Upon excitation with 320nm light, the europium cryptate is capable of transferring energy to acceptor molecules within close proximity, resulting in acceptor molecule emission at 665nm.

Activation of IL-2 secretion, inactive:
O=C(O)C1C2C=CC(O2)C1C(=O)Nc1ccccn1 (centres undefined) -9.44%
O=C(NCc1ccccc1)c1cccc(NC(=O)C2CCCCC2)c1 2.41%
O=C(NCCc1ccccc1)c1cccc(NC(=O)c2ccccc2)c1 1.8%
CCOc1ccc(CCNC(=O)COC(=O)C2CCN(S(=O)(=O)c3ccccc3)CC2)cc1OCC 3.13%
COc1ccc(-c2ccc3c(c2)[C@@H]2C[C@H](N(C)S(=O)(=O)c4ccccc4)[C@H]([C@H](C)O)C(=O)N2CC3)cc1 -1.04%
Oc1c(CN2CCOCC2)ccc(CN2CCOCC2)c1O -4.54%
COc1ccc(C2NCCCC2c2ccccc2)cc1 (centres undefined) -1.89%
O=C(NN=Cc1ccccc1)c1ccccc1 0.412%
CCC1(C)COC(c2ccc(OC)c(OC)c2)OC1 (centres undefined) 1.82%
Cc1ccccc1N1CCN(C(=O)c2cccnc2)CC1 5.77%
CSCCC(NC(=O)COc1ccccc1)C(=O)N1CCN(c2cccc(C(F)(F)F)c2)CC1 (centres undefined) -6.34%
O=S1(=O)CCOC[C@H](Cc2ccccc2)N1Cc1ccccc1Br -2.37%
CC(Nc1ccc([N+](=O)[O-])cc1[N+](=O)[O-])c1ccccc1 (centres undefined) 3.61%
NN=C(NN=Cc1ccccc1)c1ccccc1 8.09%
Cn1c(=S)sc2ccc3ccccc3c21 -8.56%
Nc1ncnc2c1cnn2C1CC(O)C(CO)O1 (centres undefined) 5.52%
COc1ccc(CS(=O)/C(Cl)=C(/Cl)C(=O)Nc2ccc(OC)nc2)cc1 (centres undefined) 3.3%
N=C1c2ccccc2-c2ccccc21 3.58%
C/C(=N\Nc1ccccc1)c1cccs1 -2.99%
CCCCCCCCNS(=O)(=O)CCNC1CCCCC1 -0.0999%
O=S1(=O)CSCS(=O)(=O)C1 -5.1%
Cc1ccc(SCC(=O)N2CCN(c3ccc(F)cc3)CC2)cc1 -7.83%
Cc1nc(Nc2ccccc2C)c2cnn(C)c2n1 2.43%
COc1ccc(NC(=O)/C(N=Nc2cccc(S(=O)(=O)Nc3ccc(SC(F)F)cc3)c2)=C(\C)O)cc1 -4.11%
O=C1CC[C@@H]2CC3(C[C@@H]4CCN1[C@H]24)Nc1cc([N+](=O)[O-])ccc1NC3=NC1CCCCC1 (some centres undefined) -5.47%
N#CC1=C(N)Oc2cc(N)ccc2C1c1ccccc1 (centres undefined) 4.31%
CN(CCc1ccccc1)C(=O)c1cccc(NC(=O)Cc2cccc(NC(=O)C3CCCN(C(=O)C4CCC4)C3)c2)c1 (centres undefined) -4.22%
COc1ccc(Nc2ccc3ccccc3c2)cc1 2.88%
COC1=NC2=NCCN2C(OC)=N1 -0.648%
